Test results from PubChem BioAssay AID1159580 (chemical genetic matrix, 2015).
Screen size: about 5,500 compounds; about 2,000 (36%) were called active. Not shown: some 18% with an inconclusive outcome. No stated cut-off is given here; in the data, active means normalized growth mostly below about 0.91 (no sharp cut-off); inconclusive means no clear call, values can overlap the other calls; inactive means mostly above about 0.92. This is one part of the list.

Assay: chemical genetic growth profiling, strain panel (AID 1159580);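 further: tested at 20 µM; growth read once vehicle control cultures reached saturation at 30 °C; 1 = growth at the plate median or of vehicle wells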
Settings: growth OD

Measured: normalized growth

Oc1cc(O)c2c(c1)O[C@H](c1ccc(O)c(O)c1)[C@@H](O)C2
inactive: S. cerevisiae deletion strains, locus YJR066W, strain TOR1, stronger effect = lower value 0.927 | S. cerevisiae deletion strains, locus YJR075W, strain HOC1, stronger effect = lower value 1 | S. cerevisiae deletion strains, locus YKL009W, strain mrt4, stronger effect = lower value 0.991 | S. cerevisiae deletion strains, locus YKL068W, stronger effect = lower value 0.977 | S. cerevisiae deletion strains, locus YKL085W, strain MDH1 (second series), stronger effect = lower value 0.981 | S. cerevisiae deletion strains, locus YKL085W, strain MDH1, stronger effect = lower value 0.981 | S. cerevisiae deletion strains, locus YKL160W, strain elf1, stronger effect = lower value 1.02 | S. cerevisiae deletion strains, locus YKR001C, strain vps1, stronger effect = lower value 1.03 | S. cerevisiae deletion strains, locus YKR026C, strain gcn3, stronger effect = lower value 0.973 | S. cerevisiae deletion strains, locus YKR091W, strain srl3, stronger effect = lower value 1.01 | S. cerevisiae deletion strains, locus YLL001W, strain dnm1, stronger effect = lower value 1.01 | S. cerevisiae deletion strains, locus YLL026W, stronger effect = lower value 1 | S. cerevisiae deletion strains, locus YLL041C, strain sdh2, stronger effect = lower value 1.01 | S. cerevisiae deletion strains, locus YLR027C, strain aat2, stronger effect = lower value 1.02 | S. cerevisiae deletion strains, locus YLR039C, strain RIC1, stronger effect = lower value 0.919 | S. cerevisiae deletion strains, locus YLR058C, strain SHM2, stronger effect = lower value 0.973 | S. cerevisiae deletion strains, locus YLR102C, strain apc9, stronger effect = lower value 0.985 | S. cerevisiae deletion strains, locus YLR113W, strain HOG1, stronger effect = lower value 0.987 | S. cerevisiae deletion strains, locus YLR221C, strain rsa3, stronger effect = lower value 1.02 | S. cerevisiae deletion strains, locus YLR258W, strain gsy2, stronger effect = lower value 1 | S. cerevisiae deletion strains, locus YLR262C, strain YPT6 (second series), stronger effect = lower value 1.02 | S. cerevisiae deletion strains, locus YLR262C, strain YPT6, stronger effect = lower value 0.945 | S. cerevisiae deletion strains, locus YLR268W, strain sec22, stronger effect = lower value 1.02 | S. cerevisiae deletion strains, locus YLR320W, strain mms22, stronger effect = lower value 1.01 | S. cerevisiae deletion strains, locus YLR330W, strain CHS5, stronger effect = lower value 1 | S. cerevisiae deletion strains, locus YLR342W, strain FKS1 (second series), stronger effect = lower value 1.02 | S. cerevisiae deletion strains, locus YLR342W, strain FKS1, stronger effect = lower value 1.01 | S. cerevisiae deletion strains, locus YLR357W, strain rsc2, stronger effect = lower value 0.987 | S. cerevisiae deletion strains, locus YLR370C, strain arc18, stronger effect = lower value 1.01 | S. cerevisiae deletion strains, locus YLR371W, strain rom2, stronger effect = lower value 1.01 | S. cerevisiae deletion strains, locus YLR384C, strain iki3, stronger effect = lower value 0.997 | S. cerevisiae deletion strains, locus YLR418C, strain cdc73, stronger effect = lower value 0.965 | S. cerevisiae deletion strains, locus YML016C, strain PPZ1, stronger effect = lower value 0.999 | S. cerevisiae deletion strains, locus YML032C, strain rad52, stronger effect = lower value 0.947 | S. cerevisiae deletion strains, locus YML120C, strain ndi1, stronger effect = lower value 1.01 | S. cerevisiae deletion strains, locus YML124C, strain tub3, stronger effect = lower value 0.985 | S. cerevisiae deletion strains, locus YMR058W, strain fet3, stronger effect = lower value 1.02 | S. cerevisiae deletion strains, locus YMR078C, strain ctf18, stronger effect = lower value 0.984 | S. cerevisiae deletion strains, locus YMR125W, strain sto1, stronger effect = lower value 1.01 | S. cerevisiae deletion strains, locus YMR129W, stronger effect = lower value 1.02 | S. cerevisiae deletion strains, locus YMR205C, strain PFK2, stronger effect = lower value 1 | S. cerevisiae deletion strains, locus YMR223W, strain ubp8, stronger effect = lower value 0.972 | S. cerevisiae deletion strains, locus YMR231W, strain pep5, stronger effect = lower value 1 | S. cerevisiae deletion strains, locus YMR263W, strain SAP30, stronger effect = lower value 0.993 | S. cerevisiae deletion strains, locus YMR307W, strain GAS1, stronger effect = lower value 1.01 | S. cerevisiae deletion strains, locus YNL067W, strain RPL9B, stronger effect = lower value 0.983 | S. cerevisiae deletion strains, locus YNL071W, strain lat1, stronger effect = lower value 1.02 | S. cerevisiae deletion strains, locus YNL128W, strain TEP1, stronger effect = lower value 0.97 | S. cerevisiae deletion strains, locus YNL183C, strain NPR1, stronger effect = lower value 0.95 | S. cerevisiae deletion strains, locus YNL209W, strain ssb2, stronger effect = lower value 1.01 | S. cerevisiae deletion strains, locus YNL233W, strain BNI4, stronger effect = lower value 0.993 | S. cerevisiae deletion strains, locus YNL248C, strain rpa49, stronger effect = lower value 1.03 | S. cerevisiae deletion strains, locus YNL250W, strain rad50, stronger effect = lower value 0.981 | S. cerevisiae deletion strains, locus YNL271C, strain bni1, stronger effect = lower value 0.988 | S. cerevisiae deletion strains, locus YNL298W, strain CLA4, stronger effect = lower value 0.969 | S. cerevisiae deletion strains, locus YNL307C, strain MCK1, stronger effect = lower value 0.989 | S. cerevisiae deletion strains, locus YNL322C, strain KRE1 (second series), stronger effect = lower value 1.01 | S. cerevisiae deletion strains, locus YNL322C, strain KRE1, stronger effect = lower value 0.99 | S. cerevisiae deletion strains, locus YNR049C, strain mso1, stronger effect = lower value 1 | S. cerevisiae deletion strains, locus YNR052C, strain pop2, stronger effect = lower value 0.995 | S. cerevisiae deletion strains, locus YOL012C, strain htz1 1.07 | S. cerevisiae deletion strains, locus YOL147C, strain pex11, stronger effect = lower value 0.979 | S. cerevisiae deletion strains, locus YOR001W, strain rrp6, stronger effect = lower value 1.02 | S. cerevisiae deletion strains, locus YOR061W, strain CKA2, stronger effect = lower value 0.97 | S. cerevisiae deletion strains, locus YOR069W, strain VPS5, stronger effect = lower value 0.994 | S. cerevisiae deletion strains, locus YOR070C, strain gyp1, stronger effect = lower value 0.996 | S. cerevisiae deletion strains, locus YOR080W, strain dia2, stronger effect = lower value 1 | S. cerevisiae deletion strains, locus YOR083W, strain WHI5, stronger effect = lower value 1.02 | S. cerevisiae deletion strains, locus YOR106W, strain vam3, stronger effect = lower value 1.03 | S. cerevisiae deletion strains, locus YOR136W, strain idh2, stronger effect = lower value 1 | S. cerevisiae deletion strains, locus YOR144C, strain elg1, stronger effect = lower value 0.983 | S. cerevisiae deletion strains, locus YOR184W, strain ser1, stronger effect = lower value 0.995 | S. cerevisiae deletion strains, locus YOR231W, strain MKK1, stronger effect = lower value 0.987 | S. cerevisiae deletion strains, locus YOR265W, strain rbl2, stronger effect = lower value 1 | S. cerevisiae deletion strains, locus YOR270C, strain vph1, stronger effect = lower value 1.07 | S. cerevisiae deletion strains, locus YOR290C, strain snf2, stronger effect = lower value 0.971 | S. cerevisiae deletion strains, locus YOR316C, strain cot1, stronger effect = lower value 0.979 | S. cerevisiae deletion strains, locus YPL051W, strain arl3, stronger effect = lower value 1.02 | S. cerevisiae deletion strains, locus YPL078C, strain atp4, stronger effect = lower value 1.01 | S. cerevisiae deletion strains, locus YPL106C, strain sse1, stronger effect = lower value 1 | S. cerevisiae deletion strains, locus YPL240C, strain hsp82, stronger effect = lower value 1 | S. cerevisiae deletion strains, locus YPL256C, strain CLN2, stronger effect = lower value 0.984 | S. cerevisiae deletion strains, locus YPR119W, strain clb2, stronger effect = lower value 0.983 | S. cerevisiae deletion strains, locus YPR141C, strain kar3, stronger effect = lower value 0.972 | S. cerevisiae deletion strains, locus YPR163C, strain tif3, stronger effect = lower value 0.992 | S. cerevisiae deletion strains, locus YPR167C, strain met16, stronger effect = lower value 0.975 | S. cerevisiae deletion strains, strain wtn01, stronger effect = lower value 1.05 | S. cerevisiae strains, strain wild type, stronger effect = lower value 0.985
